Holding throughout (experiment): NCI-60 one-dose screen, 48 h (100 = growth as untreated, 0 = no growth, -100 = all killed)
Details in all cases: 10 µM unless noted

The test system of experiment [1] is NCI-H23 lung.
Experiment [2] concerns NCI-H226 lung.
In experiment [3] the test system is NCI-H322M lung.
Experiment [4] relates to HOP-62 NSCLC.
Experiment [5] concerns NCI-H460 lung.
Experiment [6] deals with HOP-92 NSCLC.
Experiment [7] concerns A549/ATCC NSCLC.
The test system of experiment [8] is 786-0 renal.
The subject of experiment [9] is COLO 205 colon.
For experiment [10], the system named is NCI-H522 lung.

Structures are written as SMILES. This is part of a sample that, as a whole, favours compounds with a hit. Of some 83,000 tested, about 20% had one in any assay.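 Single-concentration screen, 48 h exposure, 96-well plates. Endpoint: percent growth. Below 10 = active.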 Values without a mark were called inactive. Active and inactive are the calls of the source.

Take `C#C[C@]1(O)CC[C@H]2[C@@H]3CC=C4c5nc(N)sc5CC[C@]4(C)[C@H]3CC[C@@]21C`: the growth was 78% in experiment [1]; 83.8% in [2]; 79.7% in [3]; 62.5% in [4]; 86.9% in experiment [5]; 62.2% in experiment [6]. Further, the growth was 65.9% in experiment [7], -0.771% (active) in experiment [8] and 80.5% in experiment [9].
In the case of `CCc1cccc(Cl)c1`, the growth in experiment [1] is 111%; in [2], 99.2%; in experiment [3], 108%; in [4] it was 103%; in [5], 110%; in experiment [6], 93.2%. For the same compound, the growth was 98.8% in experiment [7], 105% in [8] and 117% in experiment [9].
For the compound `COc1c(C(C)=O)c(OCCCCOc2c(C(C)=O)c(OC)c3ccoc3c2OC)c(OC)c2occc12`, the growth was 68.8% in experiment [1]; 65.4% in experiment [2]; 85.2% in [3]; 117% in [4]; 80.1% in experiment [5]; 57.3% in experiment [6]. For the same compound, the growth is 64.7% in [7], 89% in experiment [8] and 77% in experiment [9].
Turning to `Cc1cc[n+](CCCCCCCCCC[n+]2ccc(C)cc2)cc1`, the growth was 68.8% in [1]; 68.3% in [2]; 109% in experiment [3]; 87.7% in experiment [4]; 98.7% in experiment [5]; 99.8% in [6]. Further, the growth in experiment [7] is 73.3%; in [8] it was 97.5%; in [9], 103%.
As for `Cc1ccc(C2=C/C(=C/c3ccc(Br)cc3)C(=O)N2CCc2ccc(S(N)(=O)=O)cc2)cc1`, the growth was 100% in [1]; 97% in experiment [2]; 90.6% in experiment [3]; 96.1% in [4]; 100% in [5]; 89.9% in [6]. In addition, the growth in [7] is 96%; in experiment [8] it was 97.1%; in [9], 115%.
`CCOC(=O)C(c1ccccc1)N1C(=O)c2ccccc2C1=O` (stereo unspecified): the growth in experiment [1] was 87.2%; in experiment [2], 106%; in [3] it was 96.2%; in [4] it was 95.8%; in experiment [5], 100%; in experiment [6], 82%. Besides, the growth in [10] was 96.8%; in experiment [7], 97.6%; in experiment [8], 102%; in experiment [9] it was 98.5%.
Consider `O=C(O)c1ccccc1C(F)(F)F`, for which the growth is 66.7% in [1]; 89.2% in [2]; 106% in [3]; 103% in experiment [4]; 102% in [5]; 88.2% in experiment [6]. Moreover, the growth is 72.1% in experiment [10], 16.1% in [7], 96.2% in experiment [8] and 102% in experiment [9].
`O=C(CCN1CCCCC1)c1ccc2ccccc2c1`: the growth in [1] is 103%; in [2], 92.2%; in experiment [3], 98.4%; in [4] it was 108%; in [5], 103%; in experiment [6], 92.8%. In addition, the growth in [7] was 102%; in experiment [8], 111%; in [9], 112%.
Take `Nc1ccc(NC(=O)c2ccccc2)c2c1C(=O)c1ccccc1C2=O`: the growth in experiment [1] was 96.1%; in experiment [2], 89.5%; in [3], 99.1%; in [4], 107%; in experiment [5] it was 104%; in [6], 80.2%. The growth in experiment [7] was 97%; in experiment [8], 103%; in [9], 109%.
As for `N#CC1C(=O)NC(c2ccccc2[N+](=O)[O-])c2sc3c(F)cccc3c21` (stereo unspecified), the growth in experiment [1] was 68.9%; in experiment [2], -14.9% (active); in experiment [3], 67.2%; in experiment [4] it was 33.8%; in experiment [5], 2.01% (active); in [6] it was 82.7%. The figures for the growth in experiment [7], in [8] and in experiment [9] were 47.2%, 90% and 70.1%, respectively.
With `CC(C)CSc1ncnc2nc[nH]c12`, the growth in [1] is 94.7%; in [2], 85.2%; in experiment [3], 103%; in experiment [4] it was 95.9%; in experiment [5], 96.9%; in experiment [6], 68.8%. Also, the growth was 88% in experiment [10], 103% in experiment [7], 93.8% in experiment [8] and 101% in [9].
As for `Cc1ccc(NC(=O)N[C@@H](Cc2cc(F)cc(F)c2)C(=O)N[C@@H]2C(=O)N3CCC[C@H]3C(=O)N3CCCC[C@H]3C(=O)N[C@@H](C)C(=O)N3C[C@H](C)C[C@H]3C(=O)O[C@H]2C)cc1`, the growth is 33.5% in experiment [1]; 28.5% in experiment [2]; 62.8% in [3]; 30.1% in experiment [4]; 25.6% in experiment [5]; 29.8% in experiment [6]. For the same compound, the growth was 23.1% in experiment [7], 28.2% in experiment [8] and 7.51% (active) in [9].
For `Cn1cc(-c2noc(-c3cn(C)c4ncc(F)cc34)n2)c2cc(Br)ccc21`, the growth in experiment [1] was 79.9%; in experiment [2], 98.7%; in experiment [3], 53.7%; in experiment [4], 67.8%; in [5], 22.8%; in [6], 81.1%. Moreover, the results for the growth in experiment [7], in experiment [8] and in [9] were 45.2%, 49.4% and 77.9%, respectively.
As to `Nc1nc(SCc2cccc([N+](=O)[O-])c2)c2[nH]cnc2n1`, the growth was 102% in experiment [1]; 90% in experiment [2]; 91.2% in experiment [3]; 94.6% in experiment [4]; 108% in [5]; 100% in experiment [6]. Besides, the results for the growth in experiment [7], in [8] and in [9] were 97.2%, 98.1% and 114%, respectively.
On to `O=c1[nH]c(CN2CCN(c3cccc(Cl)c3)CC2)nc2cc(Cl)ccc12`, for which the growth was 84.9% in [1]; 87.6% in experiment [2]; 113% in experiment [3]; 89.7% in [4]; 104% in [5]; 105% in [6]. Moreover, the figures for the growth in experiment [7], in experiment [8] and in experiment [9] were 88.9%, 90% and 106%, respectively.
Regarding `CCCCCCCCN(CCCCCCCC)CC(O)c1ccc(Cl)c(C)c1Cl` (stereo unspecified), the growth is 65% in [1]; 94.4% in experiment [2]; 81.8% in experiment [3]; 89.3% in [4]; 72.8% in experiment [5]; 71.2% in experiment [6]. Also, the growth was 65.6% in experiment [10], 78% in experiment [7], 91.7% in experiment [8] and 60.5% in [9].
`Cc1nc(Cl)cc(N(c2cc(Cl)nc(C)n2)c2ncc(C(=O)Nc3c(C)cccc3Cl)s2)n1`: the growth is 78.2% in [1]; 59.3% in [2]; 52.2% in [3]; 39.4% in experiment [4]; 59.5% in experiment [5]; -33.5% (active) in experiment [6]. Further, the growth is 50.5% in experiment [7], 40.1% in [8] and 67.7% in experiment [9].
For the compound `CCCCCN(CCCCC)CCCCCCCCN1CCCc2ccccc21`, the growth was 76% in experiment [1]; 97.6% in [2]; 89.9% in experiment [3]; 109% in [4]; 96% in experiment [5]; 88% in experiment [6]. In addition, the growth in experiment [7] was 95.8%; in experiment [8], 96.6%; in experiment [9], 88.5%.
As for `Nc1nc(Cl)c2ncn(Cc3cc4c(cc3I)OCO4)c2n1`, the growth in experiment [1] is 75.2%; in [2], 85.8%; in experiment [3], 65.4%; in experiment [4], 36.1%; in experiment [5], 18%; in experiment [6] it was 82.4%. Also, the growth was 45.6% in [7], 44.4% in experiment [8] and 21.1% in experiment [9].
As for `CCOC(=O)c1nc2c3ccccc3ccn2c1C(=O)OC`, the growth in [1] is 97.2%; in experiment [2] it was 97.2%; in experiment [3], 95.6%; in experiment [4], 95.5%; in experiment [5] it was 103%; in experiment [6], 103%. Further, the growth in experiment [7] was 92.8%; in [8], 93.8%; in [9], 104%.
For the compound `O=c1c2c3c(sc2n2cnnc2n1Cc1ccccc1)CCCC3`, the growth is 100% in experiment [1]; 85% in [2]; 104% in [3]; 119% in experiment [4]; 97.7% in experiment [5]; 89.8% in experiment [6]. In addition, the growth in experiment [7] is 91.7%; in experiment [8], 100%; in [9], 83.3%.
For `Nc1nc(Nc2ccccc2)c2ncn(Cc3ccc4c(c3)OCO4)c2n1`, the growth in [1] was 62.8%; in [2], 75.1%; in [3], 58.1%; in experiment [4] it was 40.8%; in experiment [5], 15.9%; in experiment [6], 63.9%. Moreover, the growth in experiment [7] was 42%; in [8] it was 54.8%; in experiment [9], 47%.
For `CCCCCCCCCCCCNC(=S)N/N=C/c1ccccc1O`, the growth in [1] is 60.9%; in experiment [2] it was 69.2%; in [3], 83.5%; in experiment [4], 74%; in [5], 49.6%; in [6], 84.2%. In addition, the growth in experiment [7] was 95.6%; in [8] it was 89.5%; in [9], 33.1%.
Take `Cn1cc(-c2noc(-c3cn(C)c4ncccc34)n2)c2cc(Cl)ccc21`: the growth is 91.5% in experiment [1]; 115% in [2]; 91.2% in experiment [3]; 93.2% in [4]; 88% in experiment [5]; 135% in experiment [6]. Besides, the growth in experiment [7] is 79.7%; in experiment [8], 95.4%; in experiment [9], 91.9%.
As to `O=C(N/N=C/c1c(Cl)cccc1Cl)c1cccc(Nc2ccnc(C(F)(F)F)c2)c1`, the growth in experiment [1] was 89.7%; in experiment [2], 78.7%; in experiment [3] it was 108%; in [4], 86.6%; in experiment [5], 82.1%; in [6], 60.5%. In addition, the growth in [7] is 107%; in experiment [8] it was 81.9%; in experiment [9], 89.4%.
In the case of `O=C1COCCN1c1ccc(Nc2nc(Cl)nc(N3CCOCC3)n2)cc1`, the growth was 96.5% in experiment [1]; 87.5% in experiment [2]; 93.3% in experiment [3]; 97.9% in experiment [4]; 108% in [5]; 85.8% in experiment [6]. For the same compound, the growth in [7] is 95.8%; in [8] it was 104%; in experiment [9], 102%.
As for `O=C(N=c1n(-c2ccccc2)nc2n1CCN2C1=NCCN1C(=O)c1ccc(Cl)cc1)c1ccc(Cl)cc1`, the growth in experiment [1] is 75.9%; in [2], 93.2%; in [3] it was 86.9%; in experiment [4] it was 93.5%; in experiment [5], 60.6%; in [6], 120%. Besides, the growth was 65.4% in experiment [7], 83.1% in experiment [8] and 75.1% in experiment [9].
In the case of `C=C(C)[C@@H]1CC[C@]2(C(=O)OC)CC[C@]3(C)[C@H](CC[C@@H]4[C@@]5(C)CC/C(=N\OCCC(=NCCC#N)NOCCC#N)C(C)(C)[C@@H]5CC[C@]43C)[C@@H]12`, the growth in experiment [1] is 21.8% [100 µM]; in [2] it was 2.42% [100 µM] (active); in experiment [3] it was 46.1% [100 µM]; in experiment [4] it was 32.5% [100 µM]; in experiment [5], 4.22% [100 µM] (active); in experiment [6] it was -15% [100 µM] (active). In addition, the values for the growth in experiment [7], in experiment [8] and in [9] were 15.8% [100 µM], -11.5% [100 µM] (active) and 17.6% [100 µM], respectively.
